Percent Effect data for 54 compounds are collected here from ChEMBL document CHEMBL3988442, “University of Dundee, Small-Polar-MMV Screening Library” (2021).

The whole screen tested about 69,000 compounds, of which about 420 (0.61%) showed an effect of 50% or more. For the sample, strong results were picked, then their nearest neighbours and some compounds at random.

The target of this assay is T1, Histidine--tRNA ligase (Leishmania infantum) (UniProt A4I591).
T1 sequence (whole entry): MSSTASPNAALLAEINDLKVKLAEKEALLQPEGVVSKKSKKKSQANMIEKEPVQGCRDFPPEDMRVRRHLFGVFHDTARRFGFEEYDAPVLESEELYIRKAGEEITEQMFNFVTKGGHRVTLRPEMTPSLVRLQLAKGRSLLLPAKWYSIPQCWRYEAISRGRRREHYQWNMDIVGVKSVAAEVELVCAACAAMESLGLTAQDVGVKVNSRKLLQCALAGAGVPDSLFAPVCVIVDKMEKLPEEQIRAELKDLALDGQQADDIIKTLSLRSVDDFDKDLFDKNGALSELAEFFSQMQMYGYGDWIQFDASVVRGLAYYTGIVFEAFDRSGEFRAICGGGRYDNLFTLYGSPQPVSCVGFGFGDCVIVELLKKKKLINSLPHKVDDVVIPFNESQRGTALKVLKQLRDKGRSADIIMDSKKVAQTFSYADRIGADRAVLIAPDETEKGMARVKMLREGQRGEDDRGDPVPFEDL
Put plainly: Leishmania infantum Histidine tRNA synthetase (LdHisRS). Details: scale not given: in the data most compounds retested in dose-response had high values. To be noted: 30 µM. The assay is classed as functional.
As for `Cc1cccc(C)c1-c1cc(NCCO)nc2[nH]ccc12`, the Percent Effect came to 10%.

On to `O=C(c1ccco1)N1CC[C@H]2[C@H]1CCN2CC1CCOCC1`, for which the Percent Effect amounted to 6.57%.

Take `CNC[C@H]1CC[C@H](c2cc(CN(C)S(=O)(=O)N(C)C)n(C)n2)CC1`: the Percent Effect was determined as -50%.

On to `COCc1nc2cc(NCc3nc(C)cs3)ccc2o1`, for which the Percent Effect was found to be 106%.

With `CCc1cc(N2CCC(F)(F)CC2)n2nc(C)c(C)c2n1`, the Percent Effect is 61.7%.

As to `NC[C@H]1CC[C@H](C(NC(=O)c2ccccc2)c2ccccn2)CC1` (some centres undefined), the Percent Effect was found to be 22.9%.

Regarding `COCCN1CCN(C(=O)c2ccc(COC)o2)[C@H]2CS(=O)(=O)C[C@H]21`, the Percent Effect was found to be 21.3%.

For `O=C(NC1CC1)[C@@H]1CCO[C@@H]2CCN(CCc3ccccc3)C[C@@H]21`, the Percent Effect is 15.1%.

With `O=C([C@H]1C[C@@H]2CN(c3ncc(F)cn3)C[C@H]1O2)N1CCOCC1`, the Percent Effect is 5.94%.

Regarding `O=C(c1cscn1)N1CC[C@@H]2[C@@H]1CCN2CC1CCOC1` (some centres undefined), the Percent Effect stood at 13.2%.

For the compound `O=C(Cn1ccc2sccc2c1=O)NCc1ccc(F)cc1`, the Percent Effect is 5.43%.

In the case of `Cc1cc(C)cc(N2CCN(Cc3cccc(CCN)c3)CC2=O)c1`, the Percent Effect was 8.2%.

For `CCCN1C[C@H]2CC[C@@H]1CN(c1nnc(C(C)C)s1)C2`, the Percent Effect was determined as -42.9%.

`O=C(c1cncc(N2CCC3(CCNCC3)CC2)n1)N1CCCC1`: the Percent Effect amounted to 18.4%.

Consider `Nc1nccc(C2CN(Cc3ccc(-c4ccccc4C(=O)O)o3)C2)n1`, for which the Percent Effect turned out to be 54.9%.

As for `Cc1ccc(C(=O)N2C[C@@H]3CCCO[C@@H]3[C@H](N(C)Cc3ccco3)C2)o1`, the Percent Effect turned out to be 3.23%.

Consider `CCN1C(=O)CO[C@@H]2CN(C(=O)C3CCOCC3)C[C@H]21`, for which the Percent Effect is 20.6%.

Consider `CCc1ccc(C(=O)O)cc1S(=O)(=O)Nc1ccc(=O)n(C)c1`, for which the Percent Effect came to 21.4%.

Consider `O=C1CC(c2ccccc2)c2sc(C(=O)O)c(-c3ccccc3)c2N1` (centres undefined), for which the Percent Effect turned out to be 13%.

As to `Cn1nc2c(cc1=O)CN(CC(=O)Nc1nccs1)CC2`, the Percent Effect came out at 48.2%.

With `O=S(=O)(c1cccnc1)N1C[C@@H]2CC[C@H](C1)N(Cc1ccccn1)C2`, the Percent Effect was determined as 7.53%.

Regarding `Cc1nc(COC[C@]23COC[C@H]2CN(Cc2ccoc2)C3)cs1`, the Percent Effect came out at 22.6%.

On to `O=C(C1CCCC1)N1C[C@@H]2CCN(c3cccnc3)C[C@@H]2C1`, for which the Percent Effect came out at 14.7%.

On to `CN(C)CC(=O)N1CCC2(CCc3ccc(-c4ccncc4)cc32)CC1`, for which the Percent Effect amounted to 22.4%.

As to `COc1ccc2c(c1)CC(NCc1cccc(OCC(N)=O)c1)CC2` (centres undefined), the Percent Effect came to 59%.

Regarding `Cn1cc(Br)cc(NC(=O)Cc2cccs2)c1=O`, the Percent Effect was determined as 34%.

Regarding `Cc1cc(C(=O)NCC(C)C)c2c(C3CCCN3)noc2n1` (centres undefined), the Percent Effect was 4.14%.

For the compound `Cn1ccc(C(=O)N2C[C@H]3CCC[C@@]3(COCc3cccnc3)C2)n1`, the Percent Effect turned out to be 7.96%.

As for `Cc1ccc(S(=O)(=O)Nc2ccc(=O)n(C)c2)c(Br)c1`, the Percent Effect is 32.7%.

In the case of `Cc1ccc(N2CCc3sc(C(=O)N4CCOCC4)cc32)nn1`, the Percent Effect is 50%.

For `COc1ccc(C2CC(=O)Nc3c2cnn3C)cc1` (centres undefined), the Percent Effect came out at 1.91%.

With `CS(=O)(=O)CC(=O)N1C[C@@H]2COC[C@]2(c2nnc(C3CC3)o2)C1`, the Percent Effect was 15.1%.

On to `O=C1[C@@H]2C[C@H](O)CCN2C(=O)CN1CCSc1ccccn1`, for which the Percent Effect was determined as 17.6%.

As for `OC1CCCN(Cc2c(-c3ccco3)[nH]c3ncccc23)C1` (centres undefined), the Percent Effect was determined as 66.7%.

As to `Clc1ccc(C2(CNC3=NCCN3)CCCCC2)cc1`, the Percent Effect came to 50%.

As to `CC(c1ccccc1)N1Cc2nc(N(C)C)ncc2C1=O` (centres undefined), the Percent Effect worked out at 3.54%.

For the compound `O=C1O[C@@H]2CN(Cc3cc4ccccc4s3)C[C@@H]2N1Cc1ccccn1`, the Percent Effect is 2.67%.

For the compound `O=C(N[C@H]1CCCC[C@@H]1O)c1ccc2nc(-c3ccccc3)[nH]c2c1`, the Percent Effect is 3.96%.

Regarding `O=C(c1cc(-c2ccco2)cs1)N1CCCC1`, the Percent Effect was 55%.

Take `Cc1ccccc1-c1ncc(CNCc2csc(C(C)C)n2)s1`: the Percent Effect was found to be 20%.

In the case of `CC(=O)N(Cc1noc(C)n1)C1CCN(Cc2cccc(C#N)c2)C1` (centres undefined), the Percent Effect was found to be 63.2%.

With `CCn1ncnc1C1CC(=O)NCc2nc(N3CCCC3)sc21` (centres undefined), the Percent Effect was found to be 15.7%.

In the case of `CN1CCN(C(=O)[C@@H]2CC[C@@H]3[C@@H](CCN3c3ncccn3)O2)CC1`, the Percent Effect was determined as 14%.

For the compound `c1cnc(N2CCO[C@H]3CN(CC4CCCC4)C[C@H]32)cn1`, the Percent Effect was determined as 9.91%.

For `CC(C)CS(=O)(=O)N1C[C@H]2C[C@H](C(=O)NCc3ccccc3)[C@@H](C1)O2`, the Percent Effect turned out to be 5.83%.

In the case of `Nc1nnc(SCC(=O)c2cc3c(cc2Cl)NC(=O)C3)s1`, the Percent Effect amounted to 50%.

As for `O=C(C1=CCCC1)N1C[C@H](Oc2cccnc2)[C@H]2OCCC[C@H]21`, the Percent Effect was 3.85%.

With `COCCN1C(=O)[C@H]2CC[C@@H]1CN(C(=O)COc1ccc(F)c(Cl)c1)C2`, the Percent Effect worked out at -13.3%.

On to `CNc1cc2c(nn1)CCN(C(=O)c1ccoc1)C2`, for which the Percent Effect was found to be 10.7%.

Regarding `CCN(Cc1ccc(O)c(C(=O)O)c1)CC1CCCO1` (centres undefined), the Percent Effect turned out to be 16.4%.

`COC[C@@]12CCO[C@@H]1CCN(C(=O)Cc1cccc(F)c1)C2`: the Percent Effect was 19.4%.

With `O=S(=O)(C1CC1)N1CCO[C@H]2[C@H](OCC3CC3)CC[C@@H]21`, the Percent Effect came to 5.56%.

As for `CN(C)c1nccc(N2CCO[C@H]3CN(Cc4nccn4C)C[C@H]32)n1`, the Percent Effect was 3.19%.

Take `CN(C)C(=O)CO[C@H]1CN(Cc2nccs2)[C@@H]2COC[C@H]12`: the Percent Effect was 9.91%.
